Compound activity (PubChem)
ADAM17 inh – ADAM17 inhibitors, primary screen, biochemical, QFRET | Disintegrin and metalloproteinase domain-containing protein 17 (Homo sapiens), P78536 | recombinant ADAM17, EDANS/DABCYL FRET peptide cleavage | inhibition, % at 6.95 µM | 0.83% of 370,000 active | AID 720648, 2013;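 active = inhibition above the mean of compounds lying between control limits plus 3 SD, set per campaign, cut at about 8.5% in these data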;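 also: 0% = DMSO-only wells as the low control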
PLC-gamma1 inh – PLC-gamma1 enzyme inhibitors, primary screen, biochemical, fluorescence, purified enzyme | 1-phosphatidylinositol 4,5-bisphosphate phosphodiesterase gamma-1 (Homo sapiens), P19174 | fluorogenic substrate | inhibition, % at 12.2 µM | 0.84% of 370,000 active | AID 720700, 2013
ADAM10 inh – human ADAM10 inhibitors, primary screen, biochemical, QFRET, HTS; Disintegrin and metalloproteinase domain-containing protein 10 (Homo sapiens), O14672; recombinant ADAM10, EDANS/DABCYL FRET peptide cleavage, 3 h; inhibition, % at 7 µM; 0.62% of 370,000 active; AID 720582, 2013;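 active = inhibition above a per-campaign cutoff equal to the mean of compounds falling between control-based bounds plus 3 SD, cut at about 20% in these data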;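 also: 0% = DMSO wells while the 100% control is not disclosed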
PLC-beta3 inh – human PLC-beta3 inhibitors, primary screen, biochemical, fluorescence; inhibition, % at 12.2 µM; 1-phosphatidylinositol 4,5-bisphosphate phosphodiesterase beta-3 (Homo sapiens), Q01970; Purified PLC-beta3, fluorogenic substrate; 0.18% of 370,000 active; in the data active = inhibition above about 11%;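 also: 0% = median of compound wells on plate and 100% = full blocker control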
proKLK7 act – proKLK7 zymogen activators, primary screen, biochemical, fluorescence intensity. activation, % at 7 µM. AID 652039, 2013. 0.9% of 370,000 active. Kallikrein-7 (Homo sapiens), P49862. purified proKLK7, EDANS-DABCYL substrate fluorescence; 100% is mature enzyme control, 0% vehicle;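 active = activation above the mean of all tested compounds plus 3 SD, computed per campaign excluding outliers beyond control limits, cut at about 13% in these data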
PLCg1 ctr – PLC-gamma1 enzyme inhibitors, counter-screen for PLC-beta3 inhibitor project, biochemical, fluorescence. shares compounds with PLC-gamma1 inh. purified PLC-gamma1, fluorogenic substrate. inhibition, % at 12.3 µM. 3.1% of 3,300 active
PLCbeta3 conf – PLC-beta3 inhibitor confirmation, biochemical, fluorescence, purified enzyme; shares compounds with PLC-gamma1 inh; fluorogenic substrate fluorescence; inhibition, % at 12.3 µM; 1% of 3,300 active; AID 743261, 2014; in the data active = inhibition above about 11%
Numbers without * were called inactive; x = no result given; ! = not confirmed by another sample. Compounds with a hit are over-represented: about 2.9% of the library has one in this group of screens. Rule as the data show it, unless noted: active = inhibition above about 9.5%; inactive = the rest.

SMILES	ADAM17 inh	PLC-gamma1 inh	ADAM10 inh	PLC-beta3 inh	proKLK7 act	PLCg1 ctr	PLCbeta3 conf
OC1OC2COC(c3ccccc3)OC2C(O)C1O (stereo unspecified)	1	6	-8	11*	0	-5	-4
CCCCN(CCCC)C(=S)N/N=C/c1c(C)[nH]n(-c2ccccc2)c1=O	2	9.9*	-5	5	0	-9	-21
Cc1ccc([C@H]2N[C@]3(CCCN(Cc4ccco4)C3=O)[C@H]3C(=O)N(Cc4ccccc4)C(=O)[C@@H]23)cc1	3	12*	0	3	0	0	-4
Cc1ccc(S(=O)(=O)N2CCOCC2)cc1NC(=O)CNCC1CCCCC1	-4	10*	5	5	-1	-5	-1
COc1cccc(Nc2cc(N3CCOCC3)c3nonc3c2[N+](=O)[O-])c1	2	10*	-2	3	0	4	-4
COc1ccc(-n2c(C)n[nH]c2=O)cc1	-1	1	4	3	0	x	x
COc1c([N+](=O)[O-])c(=O)oc2ccccc12	-3	4	-5	3	0	x	x
CCC1CCCCN1C(=O)CSc1nc2ncccc2[nH]1 (stereo unspecified)	2	11*	-8	-7	-1	-4	-3
CCOc1cc(/C=N/Nc2cccc(C(=O)O)c2)ccc1OC(=O)c1ccccc1	0	0	3	-4	1	x	x
C=COc1ccc(N2C(=O)c3ccccc3OC2C)cc1 (stereo unspecified)	6	14*	4	-1	0	-3	-1
Cc1cccc(NC(=O)Cc2noc3ccccc23)c1	-1	5	12	4	0	x	x
CCNc1nc(OC)nc(N2CCC(Cc3ccccc3)CC2)n1	5	4	11	11*	0	-4	-4
Cc1ccc(C)c(N(C(=O)c2nsc(Cl)c2Cl)C(C(=O)NC2CCCC2)c2ccc(O)cc2)c1 (stereo unspecified)	0	-4	2	3	0	x	x
CCCCNC(=S)NNC(=O)c1csc(C)c1	0	3	4	23*	1	-5	16*
CC(=O)Nc1ccc(NC(C)=C(C#N)C#N)cc1	-1	-2	-4	1	-1	x	x
CS(=O)(=O)N(Cc1ccccc1)c1ccc(C(=O)NC2CCCCC2O)cc1 (stereo unspecified)	3	9.5*	10	4	0	0	-3
O=C(c1ccc(Cl)cc1[N+](=O)[O-])N1CCN(c2ccccn2)CC1	5	8	5	12*	-1	2	0
COc1ccc(S(=O)(=O)N2CCCC2)cc1C(=O)N1CCCCC1	-7	-2	-11	-9	-1	x	x
CC(=O)Nc1nonc1-c1nc2ccccc2n1Cc1ccccc1	-3	-9	-6	-15	-32	x	x
COc1ccc(S(=O)(=O)NC(=O)C2(C)CCN2C(=O)Cc2ccccc2)cc1OC (stereo unspecified)	-1	3	2	0	0	x	x
O=C1NC(=O)c2cc(NC(=O)C3COc4ccccc4O3)ccc21 (stereo unspecified)	-1	-2	-5	-4	0	x	x
OCC[C@@H]1C[C@@H](O)[C@H](O)[C@]2(CCCO2)O1	-7	12*	1	6	-1	-8	-4
COc1cccc(-c2noc(C3CCCN(S(=O)(=O)c4cccc(Cl)c4C)C3)n2)c1 (stereo unspecified)	1	12*	4	1	0	-2	1
Cc1ccccc1CN1C(=O)CN(S(C)(=O)=O)CC1(C)C(=O)Nc1c(C)cccc1C (stereo unspecified)	-7	0	-18	-1	0	x	x
Cn1c(=O)n(Cc2ccc(Cl)cc2)c(=O)c2c1nc1n2CCN1Cc1ccco1	-5	11*	-15	-1	-1	-3	-6
SMILES	ADAM17 inh	PLC-gamma1 inh	ADAM10 inh	PLC-beta3 inh	proKLK7 act	PLCg1 ctr	PLCbeta3 conf
CCC(C)[C@H](NC(=O)[C@@H]1Cc2ccccc2CN1)C(=O)NCc1ccc(C)cc1 (stereo partly specified)	7	9.8*	-7	-5	0	0	-1
CCOc1ccc2nc(NC(=O)C(CC)Sc3nc(C)cc(=O)[nH]3)sc2c1 (stereo unspecified)	-5	0	0	4	0	x	x
CC(c1ccccc1)n1c(-c2ccccc2F)n[nH]c1=S (stereo unspecified)	5	9.9*	15	8	0	5	2
CC(=O)Nc1cncc(-c2ccc(CN(C)C)cc2)n1	-11	-2	-32	-6	1	x	x
Cc1cccn2c(=O)c3cc(C(=O)N4CCCC(C)C4)sc3nc12 (stereo unspecified)	-128	-106	-400	-142	1	x	x
O=C(CCc1nc2ccccc2s1)OCc1ccccc1	7	3	5	11*	-1	-7	-3
CCN(CC(=O)Nc1c(F)cccc1F)C(=O)CCNC(=O)c1ccccc1OC	-3	0	-1	3	0	x	x
CCCCC(c1nnnn1CCOC)N1CCN(C(=O)c2ccco2)CC1 (stereo unspecified)	-2	1	4	5	0	x	x
COc1ccc(OCCCC(=O)Nc2ccc(N3CCCCC3)cc2)cc1	2	10*	1	10	0	-3	0
COCC(C)n1c(-c2ccc3c(c2)NC(=O)CO3)csc1=Nc1ccc(OC(F)F)cc1 (stereo unspecified)	0	12*!	1	4	0	4	3
CCO[C@H]1OC(C(=O)N2CCN(C)CC2)=C[C@@H](c2ccc3c(c2)OCO3)[C@@H]1CCCO	7	7	3	20*	0	-4	1
O=C(NCc1ccccc1)c1cc(C2CCCCN2C(=O)c2ccc3c(c2)CCO3)on1 (stereo unspecified)	3	12*	-14	-2	0	-3	-144
O=C(/C=C/c1ccc(Cl)cc1Cl)NCCSCc1ccccc1	5	1	13	0	-1	x	x
O=C(CCS(=O)(=O)c1ccccc1)Nc1ccc(N2CCN(Cc3ccccc3)CC2)cc1	-2	2	-12	-3	0	x	x
Cc1c(NC(=O)COc2cccc3c2OC(C)(C)C3)c(=O)n(-c2ccccc2)n1C	-3	1	-4	2	1	x	x
CC(C)CN1C(=O)C(=O)N(CC(=O)Nc2cc(Cl)ccc2Oc2ccccc2)C1=O	2	20*	1	3	0	7	10
CC(=O)Nc1nc2nc(-c3ccccc3)cc(-c3ccccc3)n2n1	-70	-52	-260	-72	3	x	x
COc1ccc(OCCCC(=O)NCc2ccco2)cc1	4	15*	0	8	0	-1	4
